Test results published in PubChem BioAssay (NCI).
The panel holds about 79,000 compounds, 15% with a hit somewhere; the sample as a whole holds those more often. Values without a mark were called inactive. The source made the active and inactive calls. Cut-off read from the data, not from the text of the source: active = growth inhibition above about 70%; inactive = the rest.

Assays:
[1] = NCI Yeast Anticancer Drug Screen. Data for the rad50 strain (AID 155);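 note: 0% = growth of vehicle-only cultures of the same strain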; conditions: S. cerevisiae rad50 strain growth inhibition, hits give high values
Summary of the method: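 Inhibition values express reduced yeast growth in compound-treated cultures relative to vehicle-treated controls.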

[2] = NCI Yeast Anticancer Drug Screen. Data for the mec2-1 strain (AID 157); conditions: S. cerevisiae mec2-1 strain, hits give high values
Summary of the method: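 Strain: mec2-1 (DNA repair/cell cycle alteration). Compound exposure, then growth measured; inhibition expressed relative to vehicle.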

[3] = NCI Yeast Anticancer Drug Screen. Data for the sgs1 mgt1 strain (AID 161);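 note: 0% = growth of cultures given vehicle only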; conditions: S. cerevisiae sgs1 mgt1 strain, hits give high values
Summary of the method: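 Read-out: growth inhibition vs vehicle controls. Cells: mutant yeast strain deficient in DNA damage repair.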

[4] = NCI Yeast Anticancer Drug Screen. Data for the cln2 rad14 strain (AID 165);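 note: 0% = growth equal to vehicle treated cultures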; conditions: S. cerevisiae cln2 rad14 strain, hits give high values
Summary of the method: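 Compounds are applied to the cln2 rad14 yeast strain, and growth is then compared with that of vehicle-treated cultures to give inhibition.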

[5] = NCI Yeast Anticancer Drug Screen. Data for the bub3 strain (AID 167); conditions: S. cerevisiae bub3 mutant strain, hits give high values
Summary of the method: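 Steps: expose the mutant yeast strain to compound; grow alongside vehicle-treated cultures; measure growth; express inhibition against the vehicle cultures.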

[6] = NCI Yeast Anticancer Drug Screen. Data for the mlh1 rad18 strain (AID 175); conditions: S. cerevisiae mlh1 rad18 strain growth inhibition, hits give high values
Summary of the method: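 Read-out is yeast growth inhibition, calculated against vehicle-only controls. The compound was applied to a strain engineered with DNA damage repair alterations.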

[7] = at 5.0 µM (retest, dose inferred, filed as 0.5)
[8] = at 50.0 µM (retest, dose inferred, filed as 5.0)

Row | SMILES | growth inhibition [1, 7] | growth inhibition [1, 8] | growth inhibition ([1]; at 50.0 µM) | growth inhibition [2, 7] | growth inhibition [2, 8] | growth inhibition ([2]; at 50.0 µM) | growth inhibition [3, 7] | growth inhibition [3, 8] | growth inhibition ([3]; at 50.0 µM) | growth inhibition [4, 7] | growth inhibition [4, 8] | growth inhibition ([4]; at 50.0 µM) | growth inhibition [5, 7] | growth inhibition [5, 8] | growth inhibition ([5]; at 50.0 µM) | growth inhibition [6, 7] | growth inhibition [6, 8] | growth inhibition ([6]; at 50.0 µM)
1 | Oc1cc(CNCc2ccccc2)c(O)c(CNCc2ccccc2)c1 | 10% | 10% | -4% | 17% | 24% | 31.9% | 5% | 11% | 5.25% | 3% | -13% | 38.2% | -1% | -4% | 1.95% | 8% | 15% | 17%
2 | CCCCCCCCCCC(O)CN1CCN(c2cccc(Cl)c2)CC1 (configuration not stated) | 95% (active) | 98% (active) | 98.9% (active) | 99% (active) | 99% (active) | 98.7% (active) | 99% (active) | 99% (active) | 99.2% (active) | 97% (active) | 98% (active) | 97.2% (active) | 96% (active) | 99% (active) | 90.3% (active) | 99% (active) | 99% (active) | 99.2% (active)
3 | CCc1scc(C)[n+]1CC(=O)c1cccc([N+](=O)[O-])c1 | -1% | 15% | -6.25% | -10% | 3% | -2.9% | 11% | 2% | -4.4% | 12% | 18% | 17.6% | 12% | 25% | 8.95% | 19% | 22% | -1.95%
4 | O=C(CNc1ccc([N+](=O)[O-])cc1)Nn1c(-c2ccccc2)nc2ccccc2c1=O | 18% | 23% | 82.1% (active) | 3% | 26% | 70.5% (active) | 6% | 25% | 72.7% (active) | 11% | 19% | 38.8% | 4% | 54% | 91.8% (active) | 2% | 28% | 85.4% (active)
5 | O=C(O)CN1CCNCCN(CC(=O)O)CCNCC1 | 66% | 94% (active) | 50.7% | 59% | 93% (active) | 76.1% (active) | 56% | 94% (active) | 69.8% | 25% | 85% (active) | 54.8% | 60% | 95% (active) | 56.2% | 66% | 94% (active) | 56%
6 | C[n+]1c(-c2ccc(/C=N\NC(=O)c3ccc(C(=O)N/N=C/c4ccc(-c5cn6ccsc6[n+]5C)cc4)cc3)cc2)cn2ccsc21 | 65% | 98% (active) | 90.6% (active) | 81% (active) | 98% (active) | 86.7% (active) | 72% (active) | 98% (active) | 84.5% (active) | 27% | 98% (active) | 86.7% (active) | 86% (active) | 98% (active) | 83.8% (active) | 88% (active) | 97% (active) | 91.5% (active)
7 | NC(N)=NS(=O)(=O)c1ccc(N=Cc2c3ccccc3nc3cc(Cl)ccc23)cc1 | 5% | -4% | 95.1% (active) | 11% | -2% | 93% (active) | 4% | -5% | 96.2% (active) | -5% | -3% | 91.5% (active) | 10% | 0% | 26.5% | 6% | -2% | 97% (active)
8 | COc1cccc2c1C(=O)c1c(O)c3c(c(O)c1C2=O)CC(O)(C(C)=O)CC3OC1OC(COC(C)=O)C(OC(C)=O)C(OC(C)=O)C1OC(C)=O (configuration not stated) | 5% | 58% | 95.5% (active) | 49% | 30% | 97.5% (active) | 3% | 33% | 97.8% (active) | 5% | 8% | 97.2% (active) | 2% | 83% (active) | 98.9% (active) | 3% | 59% | 98% (active)
9 | CCOC(=O)n1c2ccccc2c(=O)n1CCO | -23% | -15% | 97.5% (active) | -16% | -19% | 98.9% (active) | -19% | -12% | 87.7% (active) | -32% | -18% | 43.2% | -28% | -11% | 97.3% (active) | -33% | -11% | 50%
10 | COC(=O)c1ccc(NCC2=C(Br)C(=O)C=CC2=O)cc1Cl | 43% | 98% (active) | 89.4% (active) | 35% | 98% (active) | 77.6% (active) | 35% | 98% (active) | 92.3% (active) | 43% | 98% (active) | 88.8% (active) | 44% | 98% (active) | 90.8% (active) | 37% | 97% (active) | 89.7% (active)
11 | C[N+]1(C)CCCC(OCCCCCCCCCCCCCCOC2CCC[N+](C)(C)C2)C1 (configuration not stated) | 14% | 95% (active) | 87.9% (active) | 34% | 98% (active) | 80.5% (active) | 35% | 97% (active) | 98.8% (active) | 37% | 92% (active) | 98.2% (active) | 37% | 94% (active) | 97.6% (active) | 77% (active) | 97% (active) | 99% (active)
12 | C=CS(=O)(=O)c1ccc(Cl)cc1 | -116% | 97% (active) | 99.7% (active) | -19% | 98% (active) | 99.7% (active) | -23% | 98% (active) | 99.2% (active) | -42% | 98% (active) | 99.1% (active) | -34% | 98% (active) | 99.4% (active) | -73% | 97% (active) | 99% (active)
13 | O=Nc1ccc(O)c(/C=N/O)c1 | 19% | 94% (active) | 87.3% (active) | 11% | 96% (active) | 91% (active) | 6% | 90% (active) | 92.1% (active) | 24% | 95% (active) | 83.8% (active) | 1% | 99% (active) | 90% (active) | 1% | 97% (active) | 88.9% (active)
14 | S=c1c2ccccc2[nH]c2ccccc12 | -3% | 86% (active) | 89.2% (active) | -6% | 62% | 63% | -2% | 83% (active) | 60.6% | -7% | 46% | 75.3% (active) | 8% | 33% | 88.8% (active) | -5% | 88% (active) | 85.5% (active)
15 | Cc1cccc2c(=O)c3ccccc3oc12 | 5% | 42% | 47.5% | 2% | 11% | 17.2% | -1% | 18% | 15.4% | 12% | -1% | -63.5% | 9% | 19% | 14.5% | 9% | 11% | 3.5%
16 | CCCCCCCCCCC(NC(C)=O)(C(=O)OCC)C(=O)OCC | -9% | 98% (active) | 97.5% (active) | -3% | 99% (active) | 98% (active) | -3% | 99% (active) | 67.3% | -5% | 99% (active) | 98.3% (active) | 0% | 98% (active) | 94.5% (active) | 11% | 98% (active) | 82.8% (active)
17 | COc1cnc2cc3c4c(cccc4c2c1)NC3=O | 87% (active) | 91% (active) | 80% (active) | 51% | 89% (active) | 82.2% (active) | 55% | 92% (active) | 79.7% (active) | 43% | 83% (active) | 75% (active) | 51% | 87% (active) | 80.8% (active) | 75% (active) | 91% (active) | 86% (active)
18 | CS(=O)(=O)OCCN(CCOS(C)(=O)=O)c1ccc(C=Nc2ccc3ccccc3c2)cc1 | 12% | 80% (active) | 86.7% (active) | 47% | 55% | 73.2% (active) | 6% | 45% | 71.1% (active) | -2% | 64% | 37.7% | -3% | 6% | 10.3% | 28% | 90% (active) | 95.3% (active)
19 | CCOC(=O)c1sc2c(c1O)c(=O)n(-c1ccccc1)c(=S)n2-c1ccccc1 | 84% (active) | 98% (active) | 95.7% (active) | 90% (active) | 98% (active) | 95.8% (active) | 83% (active) | 98% (active) | 95.5% (active) | 86% (active) | 98% (active) | 85.3% (active) | 47% | 97% (active) | 95.2% (active) | 92% (active) | 98% (active) | 95% (active)
